This assay is described as follows: LNCaP cell loss by flow event count, confirmation, cytotoxicity control for prostate differentiation activator project, single point (AID 1076).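 Further: counts scatter-gated live cells after medium removal discards detached dead cells.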 The conditions noted are these: flow cytometry event count, 4 d, stronger effect = lower value. (In general: In flow cytometry, cells or beads pass a laser one at a time.)

Active and inactive are the calls of the source.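 How the source made its calls: active means cell event count below 40, meaning activity score above 60 where score is 100 minus count; inactive means the rest.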

With `Cc1sc(CO)c(Sc2ccccc2)c1C(=O)O`, the cell event count reads like this: (at 100 µM) 324 (inactive); (event count, at 10 µM) 240.
On to `O=C(CCn1c(=O)oc2ccccc21)NCCCN1CCN(c2ccc(F)cc2)CC1`, for which the cell event count by setting is: (at 100 µM) 213 (inactive); (event count, at 10 µM) 127.
In the case of `COc1ccc(N2CCN(c3oc(COc4ccccc4Cl)nc3C#N)CC2)cc1`, the cell event count reads like this: (at 100 µM) 214 (inactive); (event count, at 10 µM) 172.
With `Cc1cccc(N2CCN(C(=O)CCNC(=O)Cn3ccc4ccccc4c3=O)CC2)c1C`, the cell event count (at 100 µM) is 8 (inactive) and the cell event count (event count, at 10 µM) came to 246.
As to `Cc1cc(N2CCN(C)CC2)nc2ccc(NC(=O)c3ccc(Br)o3)cc12`, the cell event count runs as follows: (at 100 µM) 4 (inactive); (event count, at 10 µM) 96.5.
With `O=C(NCCCN1CCOCC1)c1cc2c(s1)CSC2`, the cell event count (at 100 µM) is 191 (inactive) and the cell event count (event count, at 10 µM) amounted to 52.5.
Consider `O=C(CCN1C(=O)COc2ccccc21)NCCCN1CCN(c2ccc(F)cc2)CC1`, for which the cell event count is 117 (inactive) (at 100 µM) and 146 (event count, at 10 µM).
Taken in the same sequence, the figures for `CCc1ccc(-c2nc(CN3CCCC(C(=O)NCCc4ccc(OC)c(OC)c4)C3)c(C)o2)cc1` (stereo not drawn) were 8 (inactive) and 144.
Taken in the same sequence, the figures for `CCN(CC)CCNC(=O)c1ccc(N2CCCCC2)c(NS(=O)(=O)c2ccc(C)cc2)c1` were 17 (inactive) and 197.
`Cc1ccc(Cl)cc1N1CCN(C(=O)c2cc3c(=O)n(C)c4ccccc4c3n2C)CC1`: the cell event count is, setting by setting: (at 100 µM) 31 (active); (event count, at 10 µM) 10.5.
As for `Cc1cc(O)c(-c2cc(C(=O)Nc3ccc(S(=O)(=O)N4CCOCC4)cc3)[nH]n2)cc1C`, the cell event count is, setting by setting: (at 100 µM) 36 (inactive); (event count, at 10 µM) 86.
Take `Cc1cc(N2C(=O)C3C4C=CC(C4)C3C2=O)ccc1Br` (stereo not drawn): the cell event count (at 100 µM) is 272 (inactive) and the cell event count (event count, at 10 µM) stood at 69.5.
Taken in the same sequence, the figures for `CCCc1ccc(Oc2cn[nH]c2-c2ccc(O)c(C)c2O)cc1` were 5 (inactive) and 106.
On the same counts, the results for `CCCCOC(=O)Nc1cc(C(=O)OC)ccc1C(=O)OC` are 143 (inactive) and 206.

The record behind these values is PubChem BioAssay AID1076 (NMMLSC, 2008).
